The source of these data is PubChem BioAssay AID504599 (National Center for Advancing Translational Sciences (NCATS), 2011).

The nature of the assay: Quantitative high throughput screen for delayed death inhibitors of the malarial parasite plastid, 96 hour incubation. The following applies: P. falciparum luciferase growth. From the text:
NIH Molecular Libraries Probe Production Network [MLPCN] NIH Chemical Genomics Center [NCGC] MLPCN Grant: R21 NS059500 Assay Provider: David Fidock and Eric Ekland, Columbia University The goal of this screen is to discover new antimalarial compounds that act by inhibiting the development of the apicoplast in the malarial parasite Plasmodium falciparum. The biochemical processes that make this organelle essential for erythrocytic stage parasites are not well understood. However, antibiotics, such as azithromycin and tetracycline, which target the apicoplast translational machinery, have a potent antimalarial effect. […] We have developed a cell-based assay that measures parasite growth based on the expression of an integrated copy of a firefly luciferase reporter. […] Growth inhibition is detected by a decrease in luciferase activity
Four microliters of culture medium (RPMI 1640 with 0.5% w/v Albumax (GIBCO), 24 mM sodium bicarbonate and 10 ug/mL gentamycin) were dispensed by a Multi-drop Combi into white solid 1536-well plates (Grenier) and 23 nL compound was added by a pin tool. […] Two microliters of luciferase detection reagent was added and luminescence was detected by a ViewLux (PerkinElmer) reader

Molecules are shown by their SMILES. Calls of active or inactive are those of the source. Calls come from the whole dose curve; as a rule, active = well fitted inhibition curve with a large enough effect; inconclusive = small, poorly fitted or top-dose-only effect; inactive = flat fitted curve, though single readings scatter.

With `COc1ccc(COC[C@H](C)N2C[C@@H](C)[C@H](CN(C)S(=O)(=O)c3ccc(F)cc3)OCCCC[C@H](C)Oc3ccc(NC(=O)Nc4ccccc4)cc3C2=O)cc1`, the Potency is 0.0025 µM (active).

With `COCCOC(=O)N(C)C[C@@H]1OCCCC[C@H](C)Oc2ccc(NC(=O)Nc3ccccc3)cc2C(=O)N([C@@H](C)CO)C[C@H]1C`, the Potency is 17.9 µM (active).
